A number with no mark means an inactive call. Results filed as inconclusive are left out. Where a call stands in place of a potency, no number is given. Activity calls are given as the source filed them. Calls follow the shape of the dose curve; as a rule, active = well fitted curve in the direction sought with a large enough effect; inconclusive = small, poorly fitted or top-dose-only effect, or another doubt; inactive = no such curve, though single readings can be large; an effect the other way counts as inactive or inconclusive.
Assays:
[1] = Cellular Toxicity (caspase-3) Mesangial (AID 660); settings: mesangial cells, normalized: DMSO 0%, 100 µM tamoxifen 100%; at 91.7 µM (top of the series);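 also: combined caspase 3 and 7 activity read by Caspase-Glo luminescence; cells exposed to compound for 16 h before the caspase read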
Summary of the method: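 Caspase 3/7 activation measured by Caspase-Glo 3/7 luminescence (20 min, room temperature) following 16 h exposure of mesangial cells (1000/well); AC50 from Hill-equation fit, normalized to DMSO and 100 uM tamoxifen.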

[2] = Cellular Toxicity (caspase-3) SK-N-SH (AID 661);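 also: cells exposed to compound for 16 hours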
Summary of the method: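 Caspase 3/7 activation was read by luminogenic substrate cleavage after 16 hour treatment of SK-N-SH cells. Signal was scaled between DMSO and 10 uM staurosporine, and concentration-response data were fitted with the Hill equation for AC50.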

[3] = Cellular Toxicity (caspase-3) N2a (AID 665);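 also: compound exposure lasted 16 h at 37 °C before readout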
Summary of the method: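 Caspase-3/7 activation measured as luminescence from Caspase-Glo reagent (1 h, room temperature) after 16 h compound exposure of mouse N2a cells. AC50 values from Hill-equation concentration-response, scaled between DMSO and 10 uM staurosporine.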

[4] = Cellular Toxicity (caspase-3) NIH 3T3 (AID 666);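 also: caspase signal read after 16 h compound exposure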
Summary of the method: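 Caspase-Glo 3/7 luminescence reported caspase activation in 1000 NIH 3T3 cells/well after 16 h compound exposure at 37 C. DMSO set basal and 100 uM tamoxifen set 100% stimulation; concentration-response modeled with the Hill equation for AC50.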

[5] = Cellular Toxicity (caspase-3) Renal Proximal Tubule (AID 667); settings: Potency: caspase-3 activation;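 also: cells exposed to compound for 16 hours at 37 °C before detection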; also: potency is read from the fitted curve at half-maximal effect
Summary of the method: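 AC50 derived by standard Hill fit of concentration-response data, normalized between DMSO basal and 10 uM staurosporine as 100% stimulation. Cells: primary rat kidney proximal tubule, 16 h treatment at 37 °C.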

[6] = target: Cytochrome P450 3A4 (Homo sapiens) (UniProt P08684); test: qHTS Assay for Inhibitors and Substrates of Cytochrome P450 3A4 (AID 884); also: nearly all actives have a fitted effect of over 50% in size
Sequence of Cytochrome P450 3A4 (Homo sapiens) (P08684 whole entry, looked up): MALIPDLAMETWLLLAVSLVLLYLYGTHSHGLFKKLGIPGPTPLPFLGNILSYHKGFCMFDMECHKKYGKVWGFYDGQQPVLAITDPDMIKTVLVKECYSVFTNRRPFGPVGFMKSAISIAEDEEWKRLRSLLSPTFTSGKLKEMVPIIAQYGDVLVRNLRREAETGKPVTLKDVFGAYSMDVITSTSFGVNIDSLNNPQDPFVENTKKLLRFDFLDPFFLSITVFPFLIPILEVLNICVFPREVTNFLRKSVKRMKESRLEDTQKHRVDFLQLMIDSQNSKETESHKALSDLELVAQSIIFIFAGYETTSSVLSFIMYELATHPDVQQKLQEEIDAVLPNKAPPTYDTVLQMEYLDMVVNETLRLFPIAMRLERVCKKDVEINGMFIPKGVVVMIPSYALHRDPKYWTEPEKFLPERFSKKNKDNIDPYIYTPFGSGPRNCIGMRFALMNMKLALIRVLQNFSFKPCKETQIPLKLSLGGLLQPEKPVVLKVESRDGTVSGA
Summary of the method: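 Luminescent readout of luciferin produced by CYP3A4 (20 nM) dealkylation of Luciferin-PPXE, 25 uM (its KM). NADPH-driven reaction ran 60 min at RT after 10 min compound preincubation; data scaled to 57 uM ketoconazole as 100% inhibition.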

[7] = Cell Viability - LYMP2-001 (AID 921); also: nearly all actives have a fitted effect of over 70% in size
Summary of the method: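 Steps: seed 2500 lymphoblastoid cells/well; 5 hr, 37 C; add compound; 24 hr, 37 C; CellTiter-Glo reagent, 30 min room temperature; read luminescence. Concentration-response modeled by Hill equation for AC50.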

[8] = MultiTox-Fluor Cytotoxicity Assay - LYMP1-001 - Dead Cells (AID 946)
Summary of the method: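 AC50 from Hill fit of concentration-response; data normalized to DMSO (basal) and 15 uM tetraoctylammonium bromide (100%). LYMP1-001 lymphoblastoid cells, 2500/well, 16 hr compound at 37 C; dead-cell protease fluorescence, Ex/Em 485/520.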

[9] = MultiTox-Fluor Cytotoxicity Assay - LYMP1-001 - Live Cells (AID 947)
[10] = Cell Viability - LYMP1-002 - Assay at 16 hr (AID 948)
Summary of the method: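 Seed 2500 LYMP1-002 cells per well in complete medium and hold 5 hr at 37 C. Add compound across a concentration series and incubate 16 hr at 37 C. Add CellTiter-Glo, wait 30 min at room temperature, read luminescence.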

[11] = MultiTox-Fluor Cytotoxicity Assay - LYMP1-002 - Live Cells (AID 955);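 also: cells exposed to compound for 16 hours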
Summary of the method: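 After 16 h compound exposure at 37 C, live LYMP1-002 lymphoblastoid cells (2500/well) were quantified by cleavage of cell-permeant GF-AFC substrate, read at 405/510 nm after 60 min. Concentration-response fitted with Hill equation for AC50.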

[12] = MultiTox-Fluor Cytotoxicity Assay - LYMP1-003 - Live Cells (AID 962);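 also: cells exposed to compound for 16 hours at 37 °C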; also: potency is read from the fitted curve at half-maximal effect
Summary of the method: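 Live-cell protease activity (GF-AFC substrate, 405/510 nm, 60 min at room temperature) after 16 h, 37 C compound exposure of human lymphoblastoid LYMP1-003 cells; concentration-response fitted to the Hill equation for AC50.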

[13] = Cell Viability - LYMP1-003 - Assay at 24 hr (AID 963)
Summary of the method: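 Concentration-response qHTS: ATP loss measured by CellTiter-Glo luminescence after 24 h compound exposure at 37 C. Cells were LYMP1-003 human lymphoblastoid, 2500 per well. AC50 derived via standard Hill equation modeling.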

[14] = Cell Viability - LYMP1-003 - Assay at 40 hr (AID 964); also: nearly all actives have a fitted effect of over 60% in size
Summary of the method: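 Viability is taken as cellular ATP, read by CellTiter-Glo luminescence after 40 h of compound exposure at 37 C. Cells: human lymphoblastoid line LYMP1-003 at 2500/well; AC50 values derived by Hill-equation fitting of concentration-response data.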

[15] = Cell Viability - LYMP2-003 (AID 965);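 also: cells exposed to compounds for 24 h before reading; nearly all actives have a fitted effect of over 50% in size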; also: potency is read from the fitted curve at half-maximal effect
Summary of the method: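 Seed 2500 lymphoblastoid cells/well; incubate 5 hr, 37 C; add compounds; incubate 24 hr, 37 C; add CellTiter-Glo, 30 min RT; read luminescence. AC50 from Hill fit.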

[16] = Cellular Toxicity (caspase-3) Hek293 (AID 664); settings: HEK293 caspase-3 activation, DMSO = 0%, 100 µM tamoxifen = 100%; at 92.2 µM (top of the series);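 also: cells exposed to compound for 16 h at 37 °C before readout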
Summary of the method: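 Concentration-response qHTS: caspase 3/7 activation measured by luminescent aminoluciferin substrate cleavage after 16 h compound exposure of Hek 293 cells. AC50 from Hill equation, with DMSO as basal and 100 uM tamoxifen as 100%.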

[17] = MultiTox-Fluor Cytotoxicity Assay - LYMP1-002 - Dead Cells (AID 960); also: nearly all actives have a fitted effect of over 60% in size
Summary of the method: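 Dead-cell fluorescence (Ex/Em 485/520) after 16 h compound exposure at 37 C of LYMP1-002 lymphoblastoid cells in complete medium; AC50 by Hill equation, with data scaled between DMSO and 15 uM tetraoctylammonium bromide.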

[18] = MultiTox-Fluor Cytotoxicity Assay - LYMP1-003 - Dead Cells (AID 961); also: nearly all actives have a fitted effect of over 70% in size; also: potency is read from the fitted curve at half-maximal effect
Summary of the method: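 Human lymphoblastoid LYMP1-003 cells (2500/well) were treated with compounds for 16 hr at 37 C in complete medium. Dead-cell protease release was read by bis-AAF-R110 fluorescence (Ex/Em 485/520). AC50 came from Hill fits, normalized to DMSO and 15 uM tetraoctylammonium bromide.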

[19] = Cellular Toxicity (caspase-3) H-4-II-E (AID 663); settings: H-4-II-E rat hepatoma, scaled: DMSO 0%, 100 µM tamoxifen 100%; at 92.2 µM (top of the series);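 also: cells exposed to compound for 16 hr before readout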
Summary of the method: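 H-4-II-E rat hepatoma, 1500 cells/well, 5 hr settle at 37 °C; compound 16 hr, 37 °C, complete medium; Caspase-Glo 3/7, 20 min RT; luminescence. DMSO = 0%, 100 uM tamoxifen = 100%; Hill-equation AC50.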

[20] = target: Cytochrome P450 3A4 (Homo sapiens) (UniProt P08684); test: qHTS Assay for Activators of Cytochrome P450 3A4 (AID 885); also: nearly all actives have a fitted effect of over 65% in size
Summary of the method: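 CYP3A4 activity: Luciferin-PPXE O-dealkylation, 25uM substrate, 200mM KPO4, RT throughout. Read-out is luciferase luminescence; higher values reflect activation.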

SMILES	caspase-3 activation [1]	outcome [2]	outcome [3]	outcome [4]	Potency [5]	Potency [6]	Potency [7]	outcome [8]	outcome [9]	outcome [10]	outcome [11]	Potency [12]	Potency [13]	Potency [14]	Potency [15]	caspase-3 activation [16] [%]	outcome [17]	Potency [18]	caspase-3 activation [19]	outcome [20]
Cc1cccc(C)c1	-0.476%	inactive	inactive	inactive	inactive	inactive	inactive	inactive	inactive	inactive	inactive	inactive	inactive	inactive	inactive					
Cc1cc(C)cc([N+](=O)[O-])c1	-0.822%	inactive	inactive	inactive		inactive	inactive	inactive	inactive	inactive	inactive	inactive			inactive	0.15	inactive	inactive		
CC1=C(/C=C/C(C)=C/C=C/C(C)=C\C=O)C(C)(C)CCC1	90.3% (active)				31.6 µM (active)							50.1 µM (active)			39.8 µM (active)			31.6 µM (active)	113% (active)	inactive
CC(C)=CCC/C(C)=C/C=O	0.108%	inactive	inactive	inactive	inactive	inactive	inactive	inactive	inactive	inactive	inactive	inactive	inactive	inactive	inactive	-2.02	inactive	inactive		
C=C(C)C1CC=C(C)C(OC(C)=O)C1 (stereo not given)	-0.114%	inactive	inactive	inactive	inactive	inactive	inactive	inactive	inactive	inactive	inactive	inactive	inactive	inactive	inactive	1.35	inactive	inactive		
NC=O	-0.458%	inactive	inactive	inactive		inactive	inactive	inactive	inactive	inactive	inactive	inactive	inactive	inactive	inactive	-1.11	inactive	inactive		
CCOC(C)(C)C	-0.979%	inactive	inactive	inactive	inactive	inactive	inactive	inactive		inactive	inactive	inactive	inactive	inactive	inactive	1.78	inactive	inactive		
C=C(C)C(=O)OCC(C)C	1.08%	inactive	inactive	inactive	inactive	inactive	inactive	inactive	inactive	inactive	inactive	inactive	inactive	inactive	inactive					
ICCc1ccccc1	0.262%	inactive	inactive	inactive	inactive	inactive	inactive	inactive	inactive	inactive	inactive	inactive	inactive	inactive	inactive	3.13	inactive	inactive		
CC/C(C)=N/O	0.891%	inactive	inactive	inactive	inactive		inactive	inactive		inactive	inactive	inactive	inactive	inactive	inactive	1.42	inactive	inactive		
CCc1ccccc1O	-0.562%	inactive	inactive	inactive	inactive	inactive	inactive	inactive	inactive	inactive	inactive	inactive		inactive	inactive	-1.55		inactive		
Nc1ccccc1S(=O)(=O)O	-0.218%	inactive	inactive	inactive	inactive	inactive	inactive	inactive	inactive	inactive	inactive	inactive	inactive	inactive	inactive	1.83	inactive	inactive		
